This note sets out measurements from ChEMBL document CHEMBL4513146, “CO-ADD screening of Karazin Kharkiv National University (Ukraine) compounds”.

For orientation: Inhibition means the relative decrease from the control value, in per cent.

Molecules are shown by their SMILES. Measured potencies and affinities stand elsewhere.

One experiment has as its system Klebsiella pneumoniae. As to conditions: Concentration 32 ug.mL-1;; ASSAY_TEST Inhibition of Bacterial Growth; detection method Absorption (OD600); MEDIA CAMHB; plate type 384well; NBS; CORNING #3640; time 18 hr.
In the next experiment the test system is Candida albicans. To be noted: Concentration 32 ug.mL-1; ASSAY_TEST Inhibition of Fungal Growth; detection method Absorption (OD530).
The subject of the next experiment is Cryptococcus neoformans. As to conditions: Concentration 32 ug.mL-1; ASSAY_TEST Inhibition of Fungal Growth; detection method Resazurin; Absorption (OD600-OD570); plate type 384well; NBS; CORNING #3640.

As to `O=C(Cn1nc2ccc(SC3CCCCC3)nn2c1=O)NCc1ccc(Cl)cc1`, the Inhibition in the experiment on Klebsiella pneumoniae is given as 12.01%; in the experiment with Candida albicans, 5.78%; in the experiment with Cryptococcus neoformans, -20.43%.

For the molecule `O=c1n(Cc2cccc(C(F)(F)F)c2)nc2c(S(=O)(=O)N3CCCCCC3)cccn12`, the results for the Inhibition in the experiment on Klebsiella pneumoniae, in the experiment on Candida albicans and in the experiment on Cryptococcus neoformans were 7.16%, 2.16% and -9.24%, respectively.

For `CCOc1ccc(-n2ccn3c(SCC(=O)c4ccc(OC)cc4)nnc3c2=O)cc1`, the Inhibition was 12.65% with Klebsiella pneumoniae, 0.38% in the experiment with Candida albicans and -12.6% with Cryptococcus neoformans.

Consider `CCc1ccccc1NC(=O)Cn1nc2c(SCc3ccc(Cl)cc3)nccn2c1=O`, for which the figures for the Inhibition in the experiment on Klebsiella pneumoniae, in the experiment with Candida albicans and in the experiment with Cryptococcus neoformans were 13.77%, 2.88% and -20.04%, respectively.

Consider `COc1ccc(OC)c(NC(=O)Cn2nc3ccc(-c4ccc(Cl)cc4)nn3c2=O)c1`, for which the Inhibition with Klebsiella pneumoniae is on record as 15.39%; with Candida albicans, 0.24%; in the experiment with Cryptococcus neoformans it was -17.15%.

Take `O=c1n(Cc2nc(-c3ccc4c(c3)OCO4)no2)nc2ccc(-c3ccccc3)nn12`: the Inhibition with Klebsiella pneumoniae was -1.48%; in the experiment with Candida albicans, 6.34%; in the experiment on Cryptococcus neoformans, -13.29%.

Consider `Cc1cc2nn(CC(=O)Nc3cc(F)ccc3C)c(=O)n2c(Nc2ccc(C)c(F)c2)n1`, for which the Inhibition was 11.43% with Klebsiella pneumoniae, 3.99% in the experiment on Candida albicans and -7.37% in the experiment with Cryptococcus neoformans.

`O=c1c2sccc2n2c(=O)n(Cc3cccc(Br)c3)nc2n1Cc1cccs1`: the values for the Inhibition in the experiment on Klebsiella pneumoniae, with Candida albicans and in the experiment on Cryptococcus neoformans were -22.43%, 62.43% and -21.53%, respectively.

On to `Cc1cc2nn(CC(=O)Nc3ccccc3C)c(=O)n2c(Nc2ccc(F)c(C)c2)n1`, for which the Inhibition is 13.6% in the experiment on Klebsiella pneumoniae, 21.67% with Candida albicans and -6.31% with Cryptococcus neoformans.

Turning to `CCOc1ccc(NC(=O)Cn2nc3c4cc(-c5ccc(C)cc5)nn4ccn3c2=O)cc1`, the values for the Inhibition in the experiment with Klebsiella pneumoniae, with Candida albicans and with Cryptococcus neoformans were 14.64%, 1.16% and -37.08%, respectively.
